Laboratory results from PubChem BioAssay AID624330 (Southern Research Specialized Biocontainment Screening …, 2012).
About 2,100 (0.62%) of roughly 340,000 compounds were called active.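 How the source made its calls: active means first-screen hits whose inhibition reached a set limit at any dose in the follow-up dose series; inconclusive means inhibition above the set first-screen limit but never retested; inactive means the rest.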 A selection follows. Entries with a potency or affinity are not part of this list.

The compounds below were run against Rac GTPase-activating protein 1 (Homo sapiens) (UniProt Q9H0H5) (assay: MgcRacGAP GTPase-activating activity inhibitors, confirmation, biochemical, ADP Hunter fluorescence, primary and confirmatory (AID 624330;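 further: fluorescence reports GDP produced by GAP-driven GTP hydrolysis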)). Details: MgcRacGAP-stimulated Rac1 GTP hydrolysis, at 30 µM, hits give high values, GST-tagged Rac1 F28L mutant substrate.
Sequence of Rac GTPase-activating protein 1 (Homo sapiens) (Q9H0H5 whole entry, looked up): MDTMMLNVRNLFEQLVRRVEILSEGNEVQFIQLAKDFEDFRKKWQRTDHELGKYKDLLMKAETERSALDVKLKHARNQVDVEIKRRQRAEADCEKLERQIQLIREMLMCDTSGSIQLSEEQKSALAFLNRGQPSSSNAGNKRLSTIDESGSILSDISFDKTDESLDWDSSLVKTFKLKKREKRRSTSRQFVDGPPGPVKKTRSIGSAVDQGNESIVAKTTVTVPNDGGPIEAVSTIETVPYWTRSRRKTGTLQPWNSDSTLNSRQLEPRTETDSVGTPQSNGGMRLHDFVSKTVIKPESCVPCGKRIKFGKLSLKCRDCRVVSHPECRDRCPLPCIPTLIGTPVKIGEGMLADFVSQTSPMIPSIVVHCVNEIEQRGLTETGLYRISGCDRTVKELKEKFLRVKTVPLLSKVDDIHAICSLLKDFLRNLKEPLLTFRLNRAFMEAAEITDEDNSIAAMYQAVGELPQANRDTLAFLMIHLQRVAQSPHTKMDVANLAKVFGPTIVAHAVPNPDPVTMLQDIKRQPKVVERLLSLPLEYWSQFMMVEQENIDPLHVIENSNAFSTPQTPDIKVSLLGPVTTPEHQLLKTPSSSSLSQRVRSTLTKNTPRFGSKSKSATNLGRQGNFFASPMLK

inhibition, inactive:
CC(=O)Nc1c2c(nn1-c1ccc(Cl)cc1)CSC2 2.25%
O=C(CCc1ccccc1)NNC(=O)COc1ccccc1 11.8%
Cc1ccc2ccc(C(Nc3cccc(C(F)(F)F)c3)c3cccnc3)c(O)c2n1 (configuration not stated) 10.8%
COc1cc(CCC(=O)OCC(=O)N(CCC#N)c2ccccc2)cc(OC)c1OC 7.7%
CCOc1cc(CNc2ncn[nH]2)ccc1OCC(=O)NC(C)(C)C 1.46%
COc1cccc(CNc2ccc3[nH]c(=O)[nH]c3c2)c1OCc1ccc(F)cc1 26.2%
COc1cc(CNc2ccc3[nH]c(=O)[nH]c3c2)ccc1OCc1ccc(C)cc1 16.9%
COc1cc(CNc2ncn[nH]2)ccc1OCc1cccc(C)c1 8.87%
Cc1ccc(NCc2ccccc2OCc2ccccc2F)cc1 11.5%
CCOc1cc(CNC)ccc1OCC(=O)NC(C)(C)C 2.12%
Oc1ccc(NCc2ccccc2OCc2ccccc2)cc1 11.9%
COc1cccc(CNCCO)c1OCc1ccccc1Cl 9.99%
COc1ccc(C(=O)Nc2ccncc2)c(OC)c1 13.1%
Cn1cc(C(=O)C(=O)NC2CCCCC2)c2ccccc21 10%
COc1ccc(C(CNC(=O)c2ccc(NS(=O)(=O)c3ccc(F)cc3)cc2)N2CCOCC2)cc1 (configuration not stated) 4.8%
CN(CC(=O)Nc1ccc(F)c(F)c1F)C(=O)CN1C(=O)NC2(CCCC2)C1=O 9.6%
CCOC(=O)c1cc2ccc3ccccc3c2oc1=O 8.31%
Cc1ccc2c(c1)nnn2C1CCN(CC(=O)NNC(=O)c2ccco2)CC1 0.28%
CCOc1cccc(CNc2ccc(O)cc2)c1OCc1ccc(Cl)cc1 19.5%
CCOc1cccc(CNc2ccc(O)cc2)c1OCc1ccccc1Cl 29.3%
CCCCCCN1C[C@@H](O)[C@H](n2cc(-c3ccc(F)cc3)nn2)C[C@@H]1c1ccc(C)cc1 6.07%
CNCc1c(OCc2ccccc2F)ccc2ccccc12 -6.3%
O=C1/C(=C\c2ccco2)CCC/C1=C\c1ccco1 38.4%
O=C1/C(=C\c2ccco2)SC(=S)N1c1ccccc1 23.6%
O=C1CNC(=O)/C(=C/c2ccco2)N1 14.3%
O=C1CNC(=O)/C(=C/c2cccs2)N1 0.05%
O=C1C(=Cc2cccs2)C(=O)c2ccccc21 4.2%
O=C1/C(=C\c2ccco2)NC(=S)N1c1ccccc1 21.9%
O=C1/C(=C/c2ccco2)CCc2ccccc21 8.52%
O=C1NC(=O)/C(=C/c2ccco2)N1 11%
O=C(NCc1cccc(Cl)c1)c1ccc(CS(=O)Cc2ccccc2Cl)o1 (configuration not stated) -7.5%
C[C@@H]1CCCCO[C@H](CN(C)C(=O)Nc2ccc3c(c2)OCO3)[C@H](C)CN([C@@H](C)CO)C(=O)c2cc(NS(=O)(=O)c3ccc(Cl)cc3)ccc2O1 10.2%
O=C(CN1CCOc2ccccc21)NCc1ccccc1 -7.36%
O=C(N/N=C\c1ccccn1)C1COc2cc3ccccc3cc2O1 (configuration not stated) 15.9%
CN1/C(=C/C2CC(=O)NC2=O)C(C)(C)c2ccccc21 (configuration not stated) 6.09%
O=c1oc2c(CN3CCCCC3)c(O)ccc2c2c1CCCC2 -1.27%
COc1ccc(-c2noc(CCC(=O)NCCCN3CCC(C)CC3)n2)cc1 8.68%
O=C(COc1ccc(S(=O)(=O)N2CCCC2)cc1)N1CCN(c2ccccc2F)CC1 3.38%
CCN(Cc1ccncc1)C(=O)c1ccc2c(c1)S(=O)(=O)c1ccccc1C2=O -39.1%
CCC1=NN2C(=N)/C(=C\c3ccc(SCc4ccco4)o3)C(=O)N=C2S1 45.8%
CCS(=O)(=O)C1=NN2C(=N)/C(=C\c3ccc(OC(=O)c4ccco4)c(OC)c3)C(=O)N=C2S1 30.5%
CCCC1=NN2C(=N)/C(=C\c3ccc(SCc4ccco4)o3)C(=O)N=C2S1 60.1%
CCOc1cc(/C=C2\C(=N)N3N=C(S(C)(=O)=O)SC3=NC2=O)ccc1OCCOc1cccc(OC)c1 12.1%
CC1=CN2C(=N)/C(=C/c3ccco3)C(=O)N=C2S1 5.23%
CCOc1cc(/C=C2\C(=N)N3N=C(S(=O)(=O)CC)SC3=NC2=O)ccc1OC(=O)c1ccco1 26.5%
C=CCOc1ccc(/C=C2\C(=N)N3N=C(S(=O)(=O)CC)SC3=NC2=O)cc1OC -6.72%
COc1cc(/C=C2/C(=N)N3C=CSC3=NC2=O)ccc1OCCCOc1cc(C)ccc1C 4.39%
CCC(=O)Nc1cc(-c2nn(C)c(=O)c3ccccc23)ccc1N1CCOCC1 1.97%
Cc1csc(SC(C)C(=O)NCc2ccc3c(c2)OCO3)n1 (configuration not stated) 6%
Cc1ncc(C[n+]2csc(CCOC(=O)C34CC5CC(CC(C5)C3)C4)c2C)c(N)n1 1.84%
CCOc1ccccc1OCC(=O)Nc1cc(S(=O)(=O)N2CCCCC2)ccc1OC 10.7%
Cn1c(Cc2ccccc2)nnc1SCc1nc2ccccc2c(=O)[nH]1 0.95%
COCC(=O)N1CCC(Oc2ccc(C(=O)N(C)Cc3nccs3)cc2)CC1 3.05%
CSc1ccccc1NC(=O)c1cccc(S(=O)(=O)N2CCN(C)CC2)c1 2.55%
C[C@H]1CCCCO[C@@H](CN(C)S(=O)(=O)c2ccc(F)cc2)[C@@H](C)CN([C@@H](C)CO)C(=O)c2cc(NC(=O)Nc3ccc4c(c3)OCO4)ccc2O1 9.48%
CCN(CC)CCCNC(=S)N1CCn2c(nc3ccccc32)C1 6.61%
O=C(NCC1CCCO1)c1cc([N+](=O)[O-])ccc1Cl (configuration not stated) 2.41%
O=C(CC1CCCC1)NNC(=O)c1ccc(Br)cc1 10.1%
CC1=NN(c2ccc(Cl)c(C(=O)O)c2)C(=O)/C1=C\c1ccc(-c2ccc(C(=O)O)cc2)o1 20.6%
CC1=NOC(=O)/C1=C/c1ccc(-c2ccc(Cl)cc2)o1 13%
CC1=NN(c2ccc(Br)cc2)C(=O)/C1=C/c1ccc(-c2ccccc2C(=O)O)o1 7.93%
CC1=NOC(=O)/C1=C\c1ccc(-c2cccc(Cl)c2)o1 12.5%
CC(=O)NCC1CCCN(Cc2cn(-c3ccccc3)nc2-c2ccc3c(c2)OCO3)C1 (configuration not stated) -2.78%
O=C(CNC(=O)c1ccco1)N/N=C/c1ccc(O)c([N+](=O)[O-])c1 1.55%
COc1cc(/C=N/NC(=O)c2cccs2)ccc1O 9.66%
COc1cccc(/C=N/NC(=O)CNC(=O)c2ccco2)c1O 13.1%
COc1ccc(/C=N/NC(=O)CNC(=O)c2cccs2)cc1 2.55%
O=S(=O)(c1cccc(S(=O)(=O)N2CCCC2)c1)N1CCCCC1 -4.65%
O=C(COC(=O)/C=C/c1cccc(C(F)(F)F)c1)NC(c1ccccc1)c1ccccc1 -0.08%
Cc1oc2ccccc2c1-c1cn2c(n1)SCC2 18.1%
COC(=O)c1[nH]c(C)c(/C(O)=C2\C(=O)C(=O)N(CCN(C)C)C2c2ccccc2OC)c1C (configuration not stated) -0.13%
CC(C)(C)OC(=O)NCC(=O)NCC(=O)OCc1ccccc1 4.89%
CC1(c2cccc(Br)c2)NC(=O)N(CC(=O)Nc2ccc3c(c2)OCO3)C1=O (configuration not stated) 8.04%
NS(=O)(=O)c1ccc(CCNCc2cc(Br)ccc2OCc2ccccc2F)cc1 1.51%
COCC1CCCCN1Cc1cn[nH]c1-c1ccc(OC)cc1OC (configuration not stated) -6.12%
CC(NC(=O)COC(=O)c1cc(=O)c2ccccc2o1)c1ccccc1 (configuration not stated) 2.31%
OCC1(CC2CCCCO2)CCN(C/C=C/c2ccccc2)CC1 (configuration not stated) 1.66%
COc1cccc(CN2CCC(CO)(CC3CCCCO3)CC2)c1 (configuration not stated) 10.7%
COc1ccc(/C=C/CN2CCC(Oc3ccc(C(=O)N4CCCCC4)cc3)CC2)cc1 7.82%
COc1ccccc1/C=C/CN1CCC(Oc2ccc(C(=O)N3CCCC3)cc2)CC1 7.28%
O=C(NCC1CCCO1)c1ccccc1-c1nc(-c2ccc(Cl)cc2)no1 (configuration not stated) 10.3%
CC(C)(C)NC(=O)NC(=O)CSc1nnc(-c2ccccc2F)n1N 11.7%
CC1(C)CC(O)C(C(O)c2cccc([N+](=O)[O-])c2)C(C)(C)N1 (configuration not stated) -4.29%
COC(=O)C1=C(C)N(Cc2ccco2)C(=O)/C1=C\c1ccc([N+](=O)[O-])cc1 40.1%
COC(=O)C1=C(C)N(CCc2ccc(OC)c(OC)c2)C(=O)/C1=C\c1ccc(O)cc1 27.5%
COC(=O)C1=C(C)N(Cc2ccc(C)cc2)C(=O)/C1=C\c1ccc(O)c(OC)c1 -0.65%
CCOc1cc(/C=C2\C(=O)N(Cc3ccc(C)cc3)C(C)=C2C(=O)OC)ccc1O 13.1%
Cc1cccc(C(C)C)c1NC(=O)COC(=O)c1cc2ccccc2oc1=O 4.05%
CCOC(=O)C1CCN(C(=O)Cn2nc(C)n3nc(-c4ccc(OC)cc4)cc3c2=O)CC1 4.91%
CCOC(=O)C(O)(CC(=O)c1ccc(Cl)cc1)C(=O)OCC 3.02%
CCn1c(-c2ccccc2)csc1=Nc1ccc(S(=O)(=O)O)cc1 9.33%
OCCn1c(-c2ccccc2)csc1=Nc1ccccc1 7.22%
